High-throughput results: PubChem, several laboratories
BoNT A protease – BoNT A light chain protease inhibition. multiplex microsphere protease substrate cleavage, flow cytometry. inhibition, % at 10 µM. 360,000 tested, 0.17% active. AID 588499; note: plate controls were buffer without enzyme for full effect and enzyme alone for no effect
Anthrax LF inh2 – inhibitors of Bacillus anthracis lethal factor protease; multiplex microsphere protease cleavage assay, LF; inhibition, % at 10 µM; 360,000 tested, 0.12% active; AID 588501; P15917; note: plate controls were buffer without enzyme for full effect and enzyme alone for no effect
Bead autofluor – counter-screen for toxin protease inhibitors: compound fluorescence; fluorescence intensity (concentration not given with the values); AID 624483; compound autofluorescence counterscreen, microsphere flow cytometry; hits give high values; 360,000 tested, 3.1% active; in the data active = fluorescence intensity above about 16000; inconclusive = no clear call, values can overlap the other calls
BoNT-F LC inh – blocks Botulinum neurotoxin F light chain protease; inhibition, % at 10 µM; 360,000 tested, 0.22% active; Multiplex microsphere protease cleavage assay, flow cytometry; AID 588497; in the data active = inhibition above about 35%, passing the limit was not always enough; inconclusive = no clear call, values can overlap the other calls; note: plate controls were buffer without enzyme for full effect and enzyme alone for no effect
MazF activator – MazEF (E. coli) toxin RNase activation. P0AE70. FAM/BHQ RNA-DNA oligo cleavage fluorescence, 5 h. activation, % at 20 µM. 350,000 tested, 0.32% active. AID 504720; in the data active = activation above about 50%
Target sequence (P0AE70 whole entry, looked up): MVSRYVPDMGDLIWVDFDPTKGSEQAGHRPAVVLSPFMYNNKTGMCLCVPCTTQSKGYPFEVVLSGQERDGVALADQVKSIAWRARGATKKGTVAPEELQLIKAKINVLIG
Starred values were filed as active, the others as inactive; u = inconclusive; x = not tested or not shown; + = active, no number. The list is not random: actives were taken first. Their share in the collection is about 3.7%. Cut-off read from the data, not from the text of the source, unless noted: active = inhibition above about 30%; inconclusive = no clear call, values can overlap the other calls; inactive = below that.

SMILES	BoNT A protease	Anthrax LF inh2	Bead autofluor	BoNT-F LC inh	MazF activator
CCN(C1CCCCC1)S(=O)(=O)c1ccc(C(=O)O)cc1	0	-2	23470*	-2	4
O=[N+]([O-])c1ccc(Cl)c(C[n+]2cccc3ccccc32)c1	-7	-12	7598	49*	36
COc1ccc(CNC(=O)/C=C/[C@H]2O[C@@H](n3cc(C)c(=O)[nH]c3=O)C[C@@H]2O)cc1	0	0	4302	5	x
CCc1cccc(C)c1NC(=O)c1cc(C)oc1C	2	-4	22641*	0	-5
O=S(=O)(NC1CCCCC1N1CCN(c2ccc(F)cc2)CC1)c1ccccc1 (stereo unspecified)	1	1	5918	2	0
CCc1noc(C)c1C(=O)N1CCCC1	u	-1	16196*	0	-2
CC(C)CCNC(=O)C(c1ccco1)N(Cc1ccc(F)cc1)C(=O)c1snc(C(N)=O)c1N (stereo unspecified)	0	-5	19358*	-3	-8
NC(=O)c1ccccc1NS(=O)(=O)c1ccccc1	2	3	8559	1	-3
COc1cc2c(cc1OC)C(c1cccc([N+](=O)[O-])c1)N(C(=O)c1ccccc1C(=O)O)CC2 (stereo unspecified)	1	-8	3471	9	-19
O=C(O)c1ccc(CS(=O)(=O)Cc2ccccc2F)o1	-1	-4	8061	-6	-2
COc1ccc(C(=O)NCc2cccnc2)cc1	-2	1	21373*	-3	-3
Cc1ccc(C2=C/C(=C/c3cccs3)C(=O)O2)cc1	0	-3	2124	-10	+
Cc1ccc(C)c(Cn2c(=O)n(CCCC(=O)NCc3ccco3)c(=O)c3sccc32)c1	-1	-4	3168	-28	-4
CC(=O)c1cc(NC(=O)c2ccc(Cl)cc2)c(=O)oc1/C=C/N(C)C	u	2	25493*	1	-342
Cc1occc1C(=O)Nc1ccccc1C#N	1	-3	4349	-2	-7
CN1CCN(c2ccccc2NC(=O)Cc2ccc(Cl)cc2)CC1	5	1	21557*	2	-15
O=C(O)CN1C(=O)/C(=C\c2cn(CC(=O)N3CCOCC3)c3ccccc23)SC1=S	1	0	2673	5	191*
CN1CCN(NC(=O)CN2C(=O)/C(=C/c3ccccc3Cl)SC2=S)CC1	-1	-4	16697*	-6	0
COc1cccc(-c2[nH]nc3c2C(c2ccoc2)C(C#N)=C(N)O3)c1 (stereo unspecified)	u	0	21204*	2	1
COC(=O)c1cn(C(=O)c2ccc(OC)cc2)c2ccccc12	1	-8	4142	36*	-2
CC(=O)Nc1nnc(CCS(=O)(=O)c2ccc(C)cc2)s1	-1	2	4325	-13	8
Cc1ccccc1-n1ncc2c1CC(C)(C)CC2NC(=O)CCN1CCCCC1=O (stereo unspecified)	0	0	4088	-1	10
CCOC(=O)c1c(C)c(C(=O)NCC2CCCO2)c(C)n1CC (stereo unspecified)	0	-3	10685	-6	-3
O=C(CNC(=O)c1ccc(Cl)cc1Cl)OCc1ccccc1	x	x	x	x	-2
CN(Cc1ccccc1)C1CCNCC1	2	-10	4108	u	10
SMILES	BoNT A protease	Anthrax LF inh2	Bead autofluor	BoNT-F LC inh	MazF activator
Cc1cc(NC(=O)CCC(=O)N(Cc2ccco2)C(C(=O)NC2CCCC2)c2ccccc2F)no1 (stereo unspecified)	-1	-2	5441	0	11
CCCCCN(C(=O)CCC(=O)OCc1cc(C)ccc1C)c1c(N)n(CCCC)c(=O)[nH]c1=O	u	u	3970	u	-6
CC(C)(C)n1ncc2c(=O)n(Cc3ccc(Cl)cc3Cl)cnc21	0	2	2480	2	3
C[C@H](CO)N1C[C@H](C)[C@H](CN(C)S(=O)(=O)c2cccc(C#N)c2)OCc2cnnn2CCCC1=O	-1	-3	3836	-4	3
OC(COc1cccc2ccccc12)CN1CCN(c2cccc(Cl)c2)CC1 (stereo unspecified)	-1	0	3593	-11	-6
O=C1Nc2ccccc2/C1=C/c1cnc[nH]1	3	-7	19606*	0	2
Cc1cc(OC(C)C(=O)NCCN2CCOCC2)c2c(C)cc(=O)oc2c1 (stereo unspecified)	0	-2	6163	0	2
O=C(CN(C(=O)c1csnn1)c1cccc2c1CCCC2)NCc1ccccc1	0	3	6036	1	8
C[C@@H]1CN([C@@H](C)CO)C(=O)CCCn2nncc2CO[C@H]1CN(C)S(=O)(=O)c1ccc(F)cc1	-1	4	3697	-4	6
CC(C)N(C(=O)COC(=O)c1cc(Cl)cc(Cl)c1N)C(C)C	-7	-1	21720*	-9	-1
O=C(O)CN1C(=O)/C(=C/c2ccc(SCc3ccccc3)o2)SC1=S	3	5	3179	4	123*
CC(C)OCCCNS(=O)(=O)c1ccc2c(c1)oc(=O)n2C	0	5	5787	0	2
Cc1nc(NC(C)C(=O)O)c2nc(C)oc2n1 (stereo unspecified)	2	-1	21393*	3	7
CC1(C)CC(=O)c2c(nn(-c3ccccc3)c2-c2ccncc2)C1	u	1	22472*	-3	2
CCn1c2ccccc2c2cc(NC(=O)c3cc(C)on3)ccc21	1	-3	4612	-3	-3
COc1ccc([C@@H]2Sc3cc(OC)ccc3N(CCN(C(C)C)C(C)C)C(=O)[C@H]2OC(C)=O)cc1	3	-4	20962*	5	3
Cc1oc2c(c1C(=O)NCc1ccccc1)CCCC2	-1	-1	9873	-23	6
COc1ccc(C2C(C(=O)OCC3CCCO3)=C(C)NC3=C2C(=O)CC(c2ccco2)C3)cc1O (stereo unspecified)	0	-2	23267*	-1	-3
CCOC(=O)C1=C(CSCC(=O)OC)NC(=O)NC1c1cc(C)ccc1C (stereo unspecified)	2	-9	22020*	2	-2
O=C(COc1ccc(S(=O)(=O)NC2CCCCC2)cc1Cl)Nc1ccc2c(c1)OCO2	-4	-3	25024*	-7	1
Cc1c(N)cccc1[N+](=O)[O-]	0	5	5748	-8	5
CC(C)Sc1cc(Cl)nc(NC(=O)Nc2ccccc2)n1	1	-1	2950	9	-20
Cc1cccnc1NC(=O)CNC(=O)C12CC3CC(CC(C3)C1)C2	2	-1	4993	-15	1
COc1ccc(CNCCSc2nnnn2C)c(OC)c1OC	-1	-2	4273	-2	1
Cc1cc(C)n(-c2ccc(C(=O)OCC(=O)Nc3ccc(Cl)c(S(=O)(=O)N(C)C)c3)cc2)n1	u	-2	25627*	-7	1
COc1cccc2cc(C(=O)Nc3ccccc3Cl)/c(=N/NS(=O)(=O)c3ccccc3)oc12	-1	-1	5220	0	6
c1ccc2c(c1)oc1c(NCC3CCCO3)ncnc12 (stereo unspecified)	0	0	23180*	2	2
